# PubChem BioAssay AID504700 (The Scripps Research Institute Molecular Screening Center, 2011)
# Screen size: about 340,000 compounds; about 270 (0.079%) were called active. Shown is part of a subset that was picked to be rich in actives. Values without a mark were called inactive.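 How the source made its calls: active means activation above a cutoff set at the mean over all compounds plus 3 SD (cut at about 18% in these data); inactive means the rest.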 Where a SMILES comes first, the peptide text is derived from it.
# Molecular target: cAMP-dependent protein kinase catalytic subunit beta (Homo sapiens) + cAMP-dependent protein kinase type II-beta regulatory subunit (Homo sapiens) (UniProt P22694+P31323)
# Sequence (P31323 whole entry, looked up, other chains not shown): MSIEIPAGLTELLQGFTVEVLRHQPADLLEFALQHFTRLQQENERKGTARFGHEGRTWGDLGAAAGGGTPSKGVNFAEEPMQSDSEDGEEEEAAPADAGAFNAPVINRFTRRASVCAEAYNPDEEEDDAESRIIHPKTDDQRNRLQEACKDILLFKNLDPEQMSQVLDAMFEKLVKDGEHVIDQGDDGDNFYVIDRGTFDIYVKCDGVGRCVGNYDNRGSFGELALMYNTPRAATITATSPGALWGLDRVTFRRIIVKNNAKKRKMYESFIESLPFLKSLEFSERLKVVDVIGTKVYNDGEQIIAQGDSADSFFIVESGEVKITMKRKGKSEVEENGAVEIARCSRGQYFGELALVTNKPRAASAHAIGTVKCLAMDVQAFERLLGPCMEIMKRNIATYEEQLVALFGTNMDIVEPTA
# Assay: compounds dissociating PKAc from R2B subunit – biochemical, fluorescence polarization, Cy5-IP20, human, primary screen (AID 504700);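 further: higher means more holoenzyme dissociation and a rise in polarization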
# Conditions: PKA-R2B holoenzyme dissociation, at 11.4 µM, hits give high values, 0% DMSO only, 100% 113 µM cGMP, R2B truncated from residue 108, S112A mutant
row,SMILES,activation
1,COC(=O)C[C@H]1C[C@@H]2c3cc(NC(=O)Nc4ccccc4)ccc3O[C@@H]2[C@@H](CO)O1,6.99%
2,COc1ccc(C(=O)NCC2CCCO2)cc1S(=O)(=O)NCc1ccc(Cl)cc1 (centres undefined),-8.65%
3,COC(=O)[C@H]1C[C@H](OC(=O)NCc2ccccc2)[C@@]2(O)CN(S(=O)(=O)c3ccc(C)cc3)CC2[C@H]1C(=O)OC (some centres undefined),1.85%
4,O=C1OCCC1=COCCCCOC=C1CCOC1=O,3.03%
5,COc1ccc([C@H]2N[C@]3(CCCN(Cc4ccco4)C3=O)[C@H]3C(=O)N(C)C(=O)[C@@H]23)cc1,-1.07%
6,CCCCN1C(=O)C(CC(=O)NC(c2ccccc2)c2ccccc2)CC(C(=O)N2CCOCC2)=C1C (centres undefined),-5.21%
7,Cc1nonc1C(=O)N/N=C/c1ccc(O)cc1,-0.48%
8,O=C(CCN1CCCCC1)Nc1ccc(F)c(F)c1,-4%
9,O=S(=O)(NCCNS(=O)(=O)c1ccccc1)c1ccccc1,21.6% (active)
10,O=C(CN(C(=O)CCC(=O)Nc1nccs1)c1ccc(F)cc1)NCc1ccc2c(c1)OCO2,18.4% (active)
11,C[C@@H]1CN([C@@H](C)CO)S(=O)(=O)c2ccc(C#Cc3cccc(F)c3)cc2O[C@H]1CN(C)S(=O)(=O)c1cn(C)cn1,7.01%
12,COc1ccc(C(=O)CSc2nnc(NC(=O)C3CC(=O)N(c4cccc(OC)c4)C3)s2)cc1 (centres undefined),-12.2%
13,Cc1ccc(NC(=O)c2ccco2)cc1,4.37%
14,CNC(=O)c1ccc(CN(C)C(=O)c2cc(C3CC3)nc3c2cnn3C(C)C)cc1,-10%
15,CCOC(=O)c1cc(-c2sc(NC(=O)c3ccccc3)nc2C)n(CCO)n1,-2.07%
16,CC(C)C1CCN(C(=O)C2CCC(=O)N(C3CCCCCC3)C2)CC1 (centres undefined),-0.9%
17,O=C(NCCc1cccc(F)c1)C1CC(O)CN1C(=O)Nc1ccccc1 (centres undefined),-8.6%
18,COCC1CCCCN1C(=O)c1cc(COc2ccc(C)c(C)c2)on1 (centres undefined),-6.78%
19,COc1ccc(N(CC(=O)NCc2ccc(F)cc2)C(=O)CCC(=O)Nc2nccs2)cc1,-12.4%
20,O=C(N=C1SC2CS(=O)(=O)CC2N1Cc1ccccc1)c1ccccc1 (centres undefined),1.79%
21,Cc1cc(C)n2nc(C(=O)N3CCN(Cc4ccc5c(c4)OCO5)CC3)nc2n1,-11.3%
22,CCC(C)(C)NC(=O)CN(C(=O)CCC(=O)Nc1nccs1)c1ccc2c(c1)OCO2,6.11%
23,COc1ccc(C(C)(C)C)cc1NC(=O)CN(C)C1=NS(=O)(=O)c2ccccc21,-0.8%
24,CC(=O)Nc1ccc2nc(NC(=O)CS(=O)(=O)c3ccc(F)cc3)sc2c1,-8.48%
25,COC(=O)C[C@H]1C[C@@H]2c3cc(N(C)C)ccc3O[C@@H]2[C@H](CO)O1,5.15%
26,CNS(=O)(=O)c1ccc2c(c1)[nH]c(=S)n2C,9.72%
27,C[C@H]1NS(=O)(=O)c2cc(Cl)ccc2O[C@@H]1c1ccccc1,-0.08%

row,SMILES,activation
1,COc1ccc(NC(=O)CN(C)C(=O)c2cc(C)oc2C)cc1,7.31%
2,Cc1cn([C@H]2C[C@H](O)[C@@H](CNC(=O)[C@H](N)Cc3cccnc3)O2)c(=O)[nH]c1=O,3.26%
3,O=C(NCCOc1ccccc1)N1[C@H]2CC[C@@H]1C=C(c1ccc(F)cc1OCc1ccccc1)C2,-0.02%
4,C[C@@H]1CN([C@H](C)CO)C(=O)c2cc(-c3ccc(F)cc3)cnc2O[C@H]1CN(C)C(=O)c1ccc(F)cc1,-10.7%
5,COc1ccc(Cn2c(=O)oc3ccccc32)cc1,-4.8%
6,Cc1cccc(C(=O)NC2CCN(CC(=O)Nc3cccc(Cl)c3)CC2)c1,-3.65%
7,O=C(NCc1ccccc1)C1CNCC(C(=O)NCc2ccccc2)C1 (centres undefined),9%
8,COc1cc(C)c(CN2CCN(C(=O)CCC(=O)c3ccc(C)s3)CC2)cc1OC,-4.23%
9,N#Cc1ccccc1CN1C(=O)S/C(=C/c2cccn2-c2cccc(C(=O)O)c2)C1=O,24.5% (active)
10,Cn1c(=O)cc(OCCCC(=O)N2CCN(Cc3ccc4c(c3)OCO4)CC2)c2ccccc21,-7.18%
11,C[C@@H]1CN([C@@H](C)CO)C(=O)CCCn2cc(nn2)CO[C@H]1CN(C)S(=O)(=O)c1ccc(-n2cccn2)cc1,-4.5%
12,O=S(=O)(NCCc1ccncc1)c1ccccc1,-6.62%
13,O=C(NCCS(=O)(=O)N1CCN(c2ccccc2)CC1)c1cc(=O)c2ccccc2o1,-13.1%
14,O=C(OCC(=O)N1CCCCCC1)c1cccc(Cl)c1Cl,-0.23%
15,O=C(COC(=O)c1cncc(Br)c1)Nc1ccc(S(=O)(=O)N2CCOCC2)cc1,-6.43%
16,O=C(OCc1ccccc1)N1CCC2CC1c1cc(N3CCN(S(=O)(=O)c4cc(Cl)cc(Cl)c4)CC3)ccc12 (centres undefined),-12.1%
17,C[C@H](CO)N1C[C@H](C)[C@@H](CN(C)S(=O)(=O)c2ccc(F)cc2)OCc2cnnn2CCCC1=O,-2.57%
18,NC(=O)C1CCN(C(=O)c2ccc(C(F)(F)F)cc2)CC1,-0.72%
19,CCc1cccc(CC)c1N1C(=O)CC(Sc2ccccc2N)C1=O (centres undefined),3.56%
20,COc1ccc(C(CNC(=O)c2ccc(OCc3cscn3)cc2)N2CCCC2)cc1 (centres undefined),3.82%
21,O=C(COC(=O)c1ccc(S(=O)(=O)N2CCCCCC2)cc1)Nc1ccccc1C(F)(F)F,-16.8%
22,C[C@H]1CN([C@@H](C)CO)C(=O)CCCn2cc(nn2)CO[C@@H]1CN(C)S(=O)(=O)c1ccc(-c2ccccc2)cc1,-2.02%
23,C[C@H]1CN([C@@H](C)CO)C(=O)c2cc(-c3cccc(F)c3)cnc2O[C@@H]1CN(C)S(C)(=O)=O,4.49%
24,CCN1C(=O)[C@H]2[C@@H](c3ccccc3)N[C@]3(CCCN(Cc4ccc(C)cc4)C3=O)[C@H]2C1=O,0.79%
25,O=C(COC(=O)CCc1c[nH]c2ccccc12)Nc1cccc(Cl)c1,1.73%
26,COc1cc2c(=O)n(C)c3ccccc3c2cc1OC,-7.59%
27,C[C@H](CO)N1C[C@H](C)[C@H](CN(C)C(=O)Nc2ccc3c(c2)OCO3)Oc2ncc(Br)cc2C1=O,6.88%

row,SMILES,activation
1,O=NN(CCCl)C(=O)NCCc1cccc[n+]1[O-],-9.83%
2,O=C(C1CCCO1)N1CCN(C(=O)C23CC4CC(CC(C4)C2)C3)CC1 (centres undefined),7.92%
3,O=C(CNC(=O)c1ccco1)OCC(=O)c1ccccc1,3.42%
4,Cc1ccc(-c2ccc(CN3C(C)C(=O)N(Cc4cn(CCC5OCCCO5)nn4)CCS3(=O)=O)cc2)cc1 (centres undefined),-0.73%
5,Cc1ccn2c(-c3csc(Nc4ccc(C(=O)O)cc4)n3)c(C)nc2c1,-9.54%
6,C[C@H]1CN([C@@H](C)CO)C(=O)c2cc(Br)cnc2O[C@H]1CN(C)S(=O)(=O)c1cccs1,-1.49%
7,COc1ccc(CN2C(=O)C(CC(=O)NCCN3CCOCC3)CC(C(=O)N(C(C)C)C(C)C)=C2C)cc1 (centres undefined),-6%
8,COc1cccc(Nc2nnc(SCC(=O)N3CC(C)OC(C)C3)s2)c1 (centres undefined),19.7% (active)
9,Cc1noc(C)c1NC(=O)N(C)C[C@@H]1Oc2cc(Br)ccc2S(=O)(=O)N([C@@H](C)CO)C[C@H]1C,-6.5%
10,CCN(CC(=O)Nc1ccc(NC(C)=O)cc1)C(=O)C1CC(=O)N(c2ccc3c(c2)OCCO3)C1 (centres undefined),1.33%
11,C[C@@H]1CN([C@@H](C)CO)C(=O)CCCn2nncc2CO[C@H]1CN(C)C(=O)Nc1ccc(C(F)(F)F)cc1,-17.1%
12,O=C(CNC(=O)c1ccccc1)NCC(=O)OCC(=O)c1ccccc1 (HELM PEPTIDE1{[O=C(c1ccccc1)[*:2]].G.G.[O=C(CO[*:1])c1ccccc1]}$$$$V2.0),22.6% (active)
13,Cc1c(NC(=O)COC(=O)/C=C/c2cccc(F)c2)c(=O)n(-c2ccccc2)n1C,-14.1%
14,O=C(c1ccc(CS(=O)Cc2ccccc2Cl)o1)N1CCN(c2ccccc2)CC1 (centres undefined),2.13%
15,O=C1[C@H]2[C@@H](c3ccc(C(F)(F)F)cc3)N[C@]3(CCCN(Cc4ccc(Cl)cc4)C3=O)[C@H]2C(=O)N1Cc1ccccc1,-7.06%
16,COc1ccc(C/C(C)=N/NC(=O)c2ccncc2)cc1,18.7% (active)
17,COc1ccccc1-n1c(SCC(=O)Nc2ccc(Cl)cc2)nc(O)c(Cc2ccccc2)c1=O,0.18%
18,Cc1cccc(C)c1NC(=O)CNC(=O)c1ccc(N2CCOCC2)c([N+](=O)[O-])c1,-5.41%
19,O=C(CNC(=O)c1ccccc1)NCC(=O)OCc1ccc(Cl)cc1,-2.62%
20,CC1CCN(c2ccc3c(c2)S(=O)(=O)c2cc(C(=O)O)ccc2C3=O)CC1,-8.29%
21,CSc1ncnc2c1ncn2CCCNCc1cccs1,2.56%
22,Cc1ccc(-c2ccc(C3=CC(=O)CC(C)(C)C3=O)cc2)cc1,9.99%
23,CC(=O)NC(Cc1ccc(F)c(F)c1)C(=O)NC1CCN(C(=O)c2ccc(C)cc2)CC1 (centres undefined),-1.79%
24,C=CCOc1cccc(C2C(C(=O)c3ccc(C)o3)=C(O)C(=O)N2CCN2CCOCC2)c1 (centres undefined),2.21%
25,O=C(CCCN1C(=O)c2cccc3cccc(c23)C1=O)N1CCN(Cc2ccc3c(c2)OCO3)CC1,18.8% (active)
